From PubChem
CDC25B CDK2 inh = human CDC25B-CDK2/CyclinA binding inhibition | AID 1259370 | HTRF CDC25B-CDK2/CyclinA binding, anti-His/anti-Flag; hits give high values | P30305+P24941 | 0.72% of 94,000 active | z-score (concentration not given with the values); in the data active = z-score above about 3.2
TAR Tat displ = HIV-1 TAR-Tat binding disruption; HIV-1 TAR RNA, Tat peptide displacement FRET; hits give high values; z-score (no concentration beside the values); 0.6% of 100,000 active; active = z-score of 3 or more in at least 2 runs
* hit, by the source's call; . = no result shown; ! = a repeat was not active. An excerpt weighted towards active compounds, which were near 0.86% of everything screened.

SMILES | CDC25B CDK2 inh | TAR Tat displ
COc1ccc(OCCn2nnc3sc4c(c3c2=O)CCCC4)cc1 | 0.44 | 3.3*
COc1ccc(-c2cc(-c3cccnc3)c(C#N)c(N)n2)cc1 | -0.24 | 3.2*
ON=C(c1nc2ccccc2[nH]1)c1nc2ccccc2[nH]1 | 2.4 | .
CCOC(=O)c1cn[nH]c1S(=O)(=O)N1CCC(N2CCCCC2)CC1 | . | -0.03
O=C1C2C(c3ccccc3)C=CC(c3ccccc3)C2C(=O)N1c1nccs1 (stereo unspecified) | -0.01 | .
Cc1ccc(C)n1-c1ccc(Cl)c(C(=O)O)c1 | 0 | 16*
Cc1[nH]c(=O)[nH]c(=O)c1S(=O)(=O)Nc1ccc(-c2ccno2)cc1 | . | 1
O=C(CSc1nccn(-c2cccc(F)c2)c1=O)Nc1ccc(F)cc1 | . | 0.45
CCCCN(C)C(=O)Cn1cc2c(n1)-c1c(oc(C(=O)N3CCCC3)c1C)CC2 | . | -1.2
CCOC(=O)Cn1c2ccc(Cl)cc2c2nc3ccccc3nc21 | 19* | 0.94
CNC(=O)C(C)n1sc2ccccc2c1=O (stereo unspecified) | -2.1 | 1.8
COc1ccc(S(=O)(=O)NC(C)C)cc1OC | -2.4 | 0.03
COc1cccc(C(=O)Nc2n[nH]c3ccccc23)c1 | 5.2* | .
CC(C)(C)NS(=O)(=O)c1sc(Br)cc1Br | 0.49 | .
CCOC(=O)C1CCN(c2cc(NCCCN(C)C)c3c4c(onc24)-c2ccccc2C3=O)CC1 | -1.8 | 1.1
COc1ccc(-c2onc(C)c2C)cc1S(=O)(=O)Nc1ccc(C)cc1C | . | 0.13
Cc1nn(CC(=O)NCc2ccco2)c(=O)c2c1sc1ccccc12 | -0.98 | 2.8
COc1cc(NC(=O)COc2ccc(-n3cnnn3)cc2)c(OC)cc1Cl | -8.2 | 4.6*
O=C(N[C@@H](Cc1ccccc1)C(=O)CCl)OCc1ccccc1 | -2.2 | 0.24
CN1CCc2nc3sc(C(=O)Nc4cccc(Cl)c4)c(N)c3cc2C1 | -2 | -1.6
Cc1c(C(=O)O)sc2ncnc(NC3CCCCC3)c12 | . | 6*
NC(=O)C1CCN(C(=O)CCc2nc3sc4c(c3c(=O)[nH]2)CCCCC4)CC1 | . | 19*
CN(Cc1ccccc1)C(=O)CSc1nc(-c2ccc3c(c2)OCO3)nc2cc(=O)[nH]n12 | . | 26*
CN(C)S(=O)(=O)c1ccc(C(=O)Nc2sc3c(c2C(N)=O)CCCC3)cc1 | -2.3 | 3.4
CN(C)CCNc1oc(-c2ccc(S(=O)(=O)N3CCc4ccccc4C3)cc2)nc1C#N | -1.5 | -2.1
SMILES | CDC25B CDK2 inh | TAR Tat displ
CCNC(=O)c1cn2c3c(ccc(Cl)c3c1=O)OC(C)C2 (stereo unspecified) | . | 5.3
CCN1CCCC1CNc1ncnc2onc(-c3ccc(F)cc3)c12 (stereo unspecified) | . | -1.2
CSc1ccc(C2CC(=O)N3CN(c4ccc(C)cc4)CSC3=C2C#N)cc1 (stereo unspecified) | 5.5* | -3.1
N#CC1=C2SCN(C3CCCCC3)CN2C(=O)CC1c1ccc(Cl)cc1 (stereo unspecified) | 0.07 | -2.2
N#CC1=C2SCN(c3ccc(F)cc3)CN2C(=O)CC1c1cccc(F)c1 (stereo unspecified) | 6.4* | -3.9
CCCCCCCCCCCCCCCCCCN=C(C)N | 4.5* | .
O=C1c2oc3ccc(Br)cc3c(=O)c2C(c2cccc(O)c2)N1Cc1ccc(F)cc1 (stereo unspecified) | -0.91 | 2.8
CC1CSc2ccc(S(=O)(=O)NCc3ccc(Br)cc3)cc2NC1=O (stereo unspecified) | . | 1.3
COc1ccc(-c2noc(CC3CCCCC3)n2)cc1OC | 16* | 1.6
COCC1=CC2CC(C1)C[B-]1(C2)Oc2cccc3ccc[n+]1c23 (stereo unspecified) | 5.2* | .
CCC1=Nc2cc(C(=O)NC(C)CC)ccc2Sc2ccccc21 (stereo unspecified) | 2.4 | -0.04
CC1(C)Cc2c(C#N)c(N3CCCCC3)nc(Cc3ccccc3)c2CO1 | -0.75 | 0.64
Cc1ccc(C2c3c(-c4cc(C)ccc4O)n[nH]c3C(=O)N2CCO)cc1 (stereo unspecified) | -2.4 | -1.1
CC1CCCN(c2cc(NCCCC(=O)O)c3c4c(onc24)-c2ccccc2C3=O)C1 (stereo unspecified) | 0.56 | -2.2
CCCN1CCN(c2cc(NCCOC)c3c4c(onc24)-c2ccccc2C3=O)CC1 | -2.1 | -0.12
O=C(CCc1nc(-c2cccnc2)no1)NC1CCCCC1 | -1.1 | 0.18
CSc1cccc(NC2=C(C(=O)N3CCOCC3)S(=O)(=O)c3ccccc32)c1 | . | 0.63
BrC1=C(Br)c2cccc3cccc1c23 | -0.44 | .
COCCNc1cc(N2CCN(C)CC2)c2noc3c2c1C(=O)c1ccccc1-3 | -2.5 | 1.6
COc1cccc(C2CC(=O)N3CN(C4CCCCC4)CSC3=C2C#N)c1OC (stereo unspecified) | 6.2* | -0.67
Brc1c(CSc2nnnn2-c2ccccc2)nc2ccccn12 | 0.68 | .
CCOC(=O)c1c(C)[nH]c(C)c1S(=O)(=O)NCC(=O)NCc1cccs1 | . | 0.55
CCCCN(C)CCNS(=O)(=O)c1cc(Br)cc2c1N(C(C)=O)CC2 | 7.4* | .
O=C(Nc1ccc2oc(-c3ccccc3)nc2c1)c1nc(-n2cnnc2)ccc1Br | . | 2.5
O=C(O)CCCNc1cc(N2CCN(C3CCCCC3)CC2)c2noc3c2c1C(=O)c1ccccc1-3 | 13* | -3.4
SMILES | CDC25B CDK2 inh | TAR Tat displ
O=c1cc(-c2ccccc2)oc2c(O)c(O)ccc12 | -2.1 | 19*
CCOC(=O)C1CCN(c2cc(NCc3ccco3)c3c4c(onc24)-c2ccccc2C3=O)CC1 | 15* | -4
O=C1c2cccc(O)c2C(=O)c2c(O)cccc21 | . | 3.1
COc1cccc2c1c(NC(=O)c1cc(C)oc1C)nn2C | -1.1 | .
CCOC(=O)c1ncn(-c2ccccc2)n1 | -1.9 | 0.55
COc1ccc(Nc2c(-c3ccc(C)o3)nc3cnccn23)cc1 | -1.8 | -2
O=c1[nH]c2ccc(NCc3cc(Br)ccc3OCc3ccccc3)cc2[nH]1 | 13* | -3.1
Cc1ccc(S(=O)(=O)Nc2cccc3ncccc23)cc1 | -1.5 | .
CC(C)Cn1cc(NC(=O)Nc2ccc(Br)cc2F)c2ccccc2c1=O | 14* | -0.05
C=CCc1ccc(OCCn2c(CN3CCCC3)nc3ccccc32)c(OC)c1 | 0.91 | 0.01
CC(C)OCCCNC(=O)C1CCCN(c2nnc(N3CCCC3=O)s2)C1 (stereo unspecified) | -1.3 | 1.3
N#Cc1c(NC(=O)CSc2n[nH]c(=O)[nH]c2=O)sc2c1CCCC2 | -1.2 | .
O=C(NCc1csc(-c2cccs2)n1)[C@H]1CSCN1C(=O)c1ccccc1Br | . | 1.9
O=C(O)C1CSC(c2ccc(F)cc2)N1 (stereo unspecified) | . | 2
Cc1cc(C)n(-c2nc3c(c(=O)n2CC(N)=O)CCCC3)n1 | . | 12*
CCOc1ccc(-c2noc(C3CCCN(S(=O)(=O)c4ccc(Br)cc4)C3)n2)cc1 (stereo unspecified) | . | 2
CCc1ccc(NS(=O)(=O)c2cc(-c3noc(C)n3)cs2)cc1 | . | 1.4
CCOC(=O)c1cnc2ccc(Br)cc2c1Nc1ccc(N(C)C)cc1 | -0.69 | 7.7*
O=C(CCc1nc2sc3c(c2c(=O)[nH]1)CCCCC3)N1CCN(c2ncccn2)CC1 | . | 2.5
O=C(c1ccccc1F)N1CCc2cc3ccccc3nc21 | -0.91 | -0.42
